In PubChem BioAssay (NCI):
About 79,000 compounds went through this panel and 15% of them were active in at least one assay; those are over-represented in the sample as a whole. Calls of active or inactive are those of the source. No stated cut-off is given here; in the data, active means growth inhibition above about 70%; inactive means the rest.

What was measured:
[1] = NCI Yeast Anticancer Drug Screen. Data for the rad52 strain (AID 147);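 further: 0% = growth of vehicle-treated control cultures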; conditions: S. cerevisiae rad52 mutant growth inhibition, hits give high values
How it was run: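 Genetically altered yeast (DNA damage repair defect) treated with compound; inhibition calculated relative to vehicle.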

[2] = NCI Yeast Anticancer Drug Screen. Data for the wt1 strain (AID 149);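 further: 0% = growth of vehicle-treated wt1 cultures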; conditions: S. cerevisiae wt1 strain (SPY 50644) growth inhibition, hits give high values
How it was run: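 Readout: yeast growth inhibition, normalised to vehicle controls, in the wt1 strain exposed to test compounds.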

[3] = NCI Yeast Anticancer Drug Screen. Data for the rad50EPP+ strain (AID 151);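 further: 0% = growth of vehicle-treated control cultures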; conditions: S. cerevisiae rad50 mutant strain, hits give high values
How it was run: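 Strain rad50EPP+; compound exposure; % growth inhibition vs vehicle.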

[4] = NCI Yeast Anticancer Drug Screen. Data for the mgt1 strain (AID 153); conditions: S. cerevisiae mgt1 mutant growth inhibition, hits give high values
How it was run: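 Read-out: yeast growth inhibition vs vehicle control. Strain mgt1, drawn from a panel altered in DNA damage repair or cell cycle control.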

[5] = NCI Yeast Anticancer Drug Screen. Data for the rad50 strain (AID 155);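 further: 0% = growth of vehicle-only cultures of the same strain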; conditions: S. cerevisiae rad50 strain growth inhibition, hits give high values
How it was run: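 Compounds were tested on a yeast strain with an engineered DNA damage repair alteration; the reported value is growth inhibition normalised to vehicle treatment.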

[6] = NCI Yeast Anticancer Drug Screen. Data for the mec2-1 strain (AID 157); conditions: S. cerevisiae mec2-1 strain, hits give high values
How it was run: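 Cells of the genetically defined mec2-1 yeast strain are incubated with test compound. Inhibition of growth is calculated against vehicle-treated controls.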

[7] = NCI Yeast Anticancer Drug Screen. Data for the rad14 strain (AID 159);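 further: 0% = growth of vehicle-treated control cultures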; conditions: S. cerevisiae rad14 strain growth inhibition, hits give high values
How it was run: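 Compound-treated yeast with a defined DNA-repair lesion; growth inhibition normalised to vehicle-treated cultures.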

[8] = NCI Yeast Anticancer Drug Screen. Data for the sgs1 mgt1 strain (AID 161);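 further: 0% = growth of cultures given vehicle only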; conditions: S. cerevisiae sgs1 mgt1 strain, hits give high values
How it was run: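 Read-out: growth inhibition vs vehicle controls. Cells: mutant yeast strain deficient in DNA damage repair.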

[9] = NCI Yeast Anticancer Drug Screen. Data for the CLN2oe strain (AID 163);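 further: 0% = growth of vehicle-only control cultures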; conditions: S. cerevisiae CLN2oe strain, hits give high values
How it was run: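 Strain altered in cell-cycle control, incubated with compound; growth compared to solvent-treated controls.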

[10] = NCI Yeast Anticancer Drug Screen. Data for the cln2 rad14 strain (AID 165);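 further: 0% = growth equal to vehicle treated cultures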; conditions: S. cerevisiae cln2 rad14 strain, hits give high values
How it was run: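 The screen exposed genetically defined yeast (cln2 rad14) to test compounds and scored growth inhibition relative to vehicle-treated controls.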

[11] = NCI Yeast Anticancer Drug Screen. Data for the bub3 strain (AID 167); conditions: S. cerevisiae bub3 mutant strain, hits give high values
How it was run: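 Growth of a checkpoint-deficient yeast mutant is measured after compound exposure. Values represent inhibition relative to vehicle.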

[12] = NCI Yeast Anticancer Drug Screen. Data for the wt2 strain (AID 169);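 further: 0% = growth of vehicle-treated yeast cultures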; conditions: S. cerevisiae wt2 strain growth inhibition, hits give high values
How it was run: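 Steps: yeast strain treated with compound; growth recorded; inhibition calculated relative to cultures given vehicle alone.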

[13] = NCI Yeast Anticancer Drug Screen. Data for the mlh1 strain (AID 171);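 further: 0% = growth of vehicle-treated control cultures of the same strain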; conditions: S. cerevisiae mlh1 strain growth inhibition, hits give high values
How it was run: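 Yeast screen: mutant strain plus compound, growth scored against vehicle control wells.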

[14] = NCI Yeast Anticancer Drug Screen. Data for the sgs1 strain (AID 173);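 further: 0% = growth of vehicle-only control cultures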; conditions: S. cerevisiae sgs1 mutant, hits give high values
How it was run: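 Inhibition of yeast growth served as the measure. The mutant strain was treated with each compound, and growth was normalised to cultures receiving vehicle alone.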

[15] = NCI Yeast Anticancer Drug Screen. Data for the mlh1 rad18 strain (AID 175); conditions: S. cerevisiae mlh1 rad18 strain growth inhibition, hits give high values
How it was run: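 Compound-treated yeast growth, normalised to vehicle controls. Strain bears defined DNA repair mutations.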

[16] = NCI Yeast Anticancer Drug Screen. Data for the rad18 strain (AID 177); conditions: S. cerevisiae rad18 mutant growth inhibition, hits give high values
How it was run: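 Inhibition values reflect reduced yeast growth compared with vehicle-treated controls, using a strain engineered with a DNA damage repair defect.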

[17] = at 5.0 µM (retest, dose inferred, filed as 0.5)
[18] = at 50.0 µM (retest, dose inferred, filed as 5.0)

For O=C1C(=O)c2ccccc2C(O)=C1C(C1=C(O)c2ccccc2C(=O)C1=O)c1ccc(Cl)cc1, the growth inhibition ([1]; at 1.2 µM) was 9% (inactive), the growth inhibition ([1]; at 3.7 µM) was 26% (inactive) and the growth inhibition ([1]; at 11.0 µM) was 62% (inactive). For the same compound, the growth inhibition ([1]; at 33.0 µM) was 60% (inactive), the growth inhibition ([1]; at 100.0 µM) was 48% (inactive) and the growth inhibition ([2]; at 1.2 µM) was 4% (inactive). For the same compound, the growth inhibition ([2]; at 3.7 µM) was 8% (inactive), the growth inhibition ([2]; at 11.0 µM) was 31% (inactive) and the growth inhibition ([2]; at 33.0 µM) was 32% (inactive). For the same compound, the growth inhibition ([2]; at 100.0 µM) was 29% (inactive), the growth inhibition ([3]; at 1.2 µM) was 7% (inactive) and the growth inhibition ([3]; at 3.7 µM) was 28% (inactive). The growth inhibition ([3]; at 11.0 µM) was 51% (inactive), the growth inhibition ([3]; at 33.0 µM) was 48% (inactive) and the growth inhibition ([3]; at 100.0 µM) was 30% (inactive). The growth inhibition ([4]; at 1.2 µM) was 4% (inactive), the growth inhibition ([4]; at 3.7 µM) was 9% (inactive) and the growth inhibition ([4]; at 11.0 µM) was 64% (inactive). For the same compound, the growth inhibition ([4]; at 33.0 µM) was 75% (active), the growth inhibition ([4]; at 100.0 µM) was 69% (inactive) and the growth inhibition ([5]; at 1.2 µM) was 11% (inactive). The growth inhibition ([5]; at 3.7 µM) was 18% (inactive), the growth inhibition [5, 17] was -7% (inactive) and the growth inhibition ([5]; at 11.0 µM) was 51% (inactive). The growth inhibition ([5]; at 33.0 µM) was 41% (inactive), the growth inhibition [5, 18] was 73% (active) and the growth inhibition ([5]; at 50.0 µM) was 92.5% (active). For the same compound, the growth inhibition ([5]; at 100.0 µM) was 31% (inactive), the growth inhibition ([6]; at 1.2 µM) was 10% (inactive) and the growth inhibition ([6]; at 3.7 µM) was 18% (inactive). The growth inhibition [6, 17] was -5% (inactive), the growth inhibition ([6]; at 11.0 µM) was 60% (inactive) and the growth inhibition ([6]; at 33.0 µM) was 63% (inactive). For the same compound, the growth inhibition [6, 18] was -6% (inactive), the growth inhibition ([6]; at 50.0 µM) was 72.2% (active) and the growth inhibition ([6]; at 100.0 µM) was 65% (inactive). For the same compound, the growth inhibition ([7]; at 1.2 µM) was 5% (inactive), the growth inhibition ([7]; at 3.7 µM) was -6% (inactive) and the growth inhibition ([7]; at 11.0 µM) was 28% (inactive). The growth inhibition ([7]; at 33.0 µM) was 32% (inactive), the growth inhibition ([7]; at 100.0 µM) was 15% (inactive) and the growth inhibition [8, 17] was -2% (inactive). The growth inhibition [8, 18] was 21% (inactive), the growth inhibition ([8]; at 50.0 µM) was 60.1% (inactive) and the growth inhibition ([9]; at 1.2 µM) was 3% (inactive). The growth inhibition ([9]; at 3.7 µM) was 12% (inactive), the growth inhibition ([9]; at 11.0 µM) was 60% (inactive) and the growth inhibition ([9]; at 33.0 µM) was 66% (inactive). The growth inhibition ([9]; at 100.0 µM) was 63% (inactive), the growth inhibition [10, 17] was 0% (inactive) and the growth inhibition [10, 18] was 3% (inactive). The growth inhibition ([10]; at 50.0 µM) was 42.4% (inactive), the growth inhibition ([11]; at 1.2 µM) was -1% (inactive) and the growth inhibition ([11]; at 3.7 µM) was 5% (inactive). For the same compound, the growth inhibition [11, 17] was -3% (inactive), the growth inhibition ([11]; at 11.0 µM) was 55% (inactive) and the growth inhibition ([11]; at 33.0 µM) was 66% (inactive). The growth inhibition [11, 18] was 34% (inactive), the growth inhibition ([11]; at 50.0 µM) was 80% (active) and the growth inhibition ([11]; at 100.0 µM) was 50% (inactive). The growth inhibition ([12]; at 1.2 µM) was 4% (inactive), the growth inhibition ([12]; at 3.7 µM) was 15% (inactive) and the growth inhibition ([12]; at 11.0 µM) was 50% (inactive). The growth inhibition ([12]; at 33.0 µM) was 54% (inactive), the growth inhibition ([12]; at 100.0 µM) was 46% (inactive) and the growth inhibition ([13]; at 1.2 µM) was 6% (inactive). For the same compound, the growth inhibition ([13]; at 3.7 µM) was 13% (inactive), the growth inhibition ([13]; at 11.0 µM) was 58% (inactive) and the growth inhibition ([13]; at 33.0 µM) was 62% (inactive). The growth inhibition ([13]; at 100.0 µM) was 56% (inactive), the growth inhibition ([14]; at 1.2 µM) was 16% (inactive) and the growth inhibition ([14]; at 3.7 µM) was 39% (inactive). The growth inhibition ([14]; at 11.0 µM) was 74% (active), the growth inhibition ([14]; at 33.0 µM) was 72% (active) and the growth inhibition ([14]; at 100.0 µM) was 63% (inactive). The growth inhibition [15, 17] was -5% (inactive), the growth inhibition [15, 18] was 42% (inactive) and the growth inhibition ([15]; at 50.0 µM) was 86.2% (active). The growth inhibition ([16]; at 1.2 µM) was 23% (inactive), the growth inhibition ([16]; at 3.7 µM) was 38% (inactive) and the growth inhibition ([16]; at 11.0 µM) was 70% (active). For the same compound, the growth inhibition ([16]; at 33.0 µM) was 64% (inactive) and the growth inhibition ([16]; at 100.0 µM) was 49% (inactive).
